High-throughput results (PubChem BioAssay)
An excerpt weighted towards active compounds, which were near 6.3% of everything screened.
ATXN viability = cell viability loss in ATXN counter-screen; S2 cells (HEK-293 line with an ATXN2-luciferase reporter) viability, CellTiter-Fluor protease fluorescence, 24 h; 400,000 compounds, 0.49% hits; Potency, µM (titrated, usually from 56.7 µM), actives largely listed as cytotoxic; AID 651635; further: nearly all actives have a fitted effect of over 40% in size
ATXN2 expr inh = reduces ATXN2 reporter expression in HEK-293 cells; HEK-293 ATXN2-luciferase reporter, luminescence, 24 h; Potency, µM (highest dose often 57 µM), without a hit: top-dose activity change, negative = inhibition, hits mostly inhibitors; 360,000 compounds, 0.72% hits; AID 1745845; further: on the % scale 0 is the no-effect control and ±100 the full control effect; nearly all actives have a fitted effect of over 55% in size
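ATXN2-luciferase reporter cells (luciferase flanked by upstream and downstream ATXN2 gene portions) were treated 24 h at 37 °C with compounds at up to 57 uM. SteadyGlo luminescence gave expression; GF-AFC fluorescence gave viability.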
RORgamma inh = inhibitors of mouse ROR gamma transcriptional activity; Potency, µM (doses to about 53.6 µM), for the others: at the top dose activity change, negative = inhibition, actives largely listed as inhibitors; 310,000 compounds, 5.4% hits; Drosophila S2 Gal4-RORgamma UAS-luciferase reporter, 20 h; further: on the % scale 0 is the no-effect control and ±100 the full control effect; nearly all actives have a fitted effect of over 60% in size
Target sequence (P51450 whole entry, looked up, the tested form may be a part): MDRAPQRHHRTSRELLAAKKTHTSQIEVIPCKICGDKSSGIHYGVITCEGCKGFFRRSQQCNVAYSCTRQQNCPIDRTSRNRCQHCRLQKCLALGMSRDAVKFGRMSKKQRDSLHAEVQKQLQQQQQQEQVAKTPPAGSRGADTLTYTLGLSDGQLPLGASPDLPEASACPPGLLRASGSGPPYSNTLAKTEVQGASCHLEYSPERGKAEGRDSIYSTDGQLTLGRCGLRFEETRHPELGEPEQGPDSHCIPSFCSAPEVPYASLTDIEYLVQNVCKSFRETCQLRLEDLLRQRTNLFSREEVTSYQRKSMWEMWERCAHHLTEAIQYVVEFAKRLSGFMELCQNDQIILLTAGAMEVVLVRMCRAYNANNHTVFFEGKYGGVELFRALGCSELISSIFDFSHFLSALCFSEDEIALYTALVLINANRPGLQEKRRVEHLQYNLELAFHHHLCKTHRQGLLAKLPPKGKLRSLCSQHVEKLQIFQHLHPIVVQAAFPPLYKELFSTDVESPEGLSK
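Drosophila Schneider cells stably carrying a metallothionein-driven Gal4 DBD–ROR gamma fusion and a UAS-Photinus luciferase reporter were exposed to compound for 1 hr, then induced with copper sulfate (700 uM final) for 20 hr at ambient temperature before luminescence reading.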
TGFb inhibitor = inhibitors of TGF-b signaling | AID 588855 | 410,000 compounds, 1.2% hits | Potency, µM (doses to about 46.1 µM), for inactives: at the top dose activity, negative = inhibition, most hits filed as inhibitors | HepG2 CAGA-GFP TGF-b/SMAD3 reporter, GFP fluorescence, 18 h; TGF-beta stimulated, 500 pg/mL final; further: on the % scale 0 is the no-effect control and ±100 the full control effect; nearly all actives have a fitted effect of over 65% in size
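First, reporter cells (HEPG2 CAGA-GFP) rested 2 h at 37 degrees C. Next, compounds were pinned in and TGF-beta added to 500 pg/mL final. After 18 h, GFP was imaged per cell and summed per well.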
VP16 counter = counter-screen for ROR gamma inhibitors: Gal4-VP16 reporter | Drosophila S2 Gal4-VP16 UAS-luciferase, luminescence, 20 h | Potency, µM (series often up to 53.6 µM), inactives show top-dose activity, negative = inhibition, actives largely listed as inhibitors | 310,000 compounds, 3.5% hits | AID 2546;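 further: Gal4-VP16 expression switched on by copper sulfate through the metallothionein promoter; on the % scale 0 is the no-effect control and ±100 the full control effect; nearly all actives have a fitted effect of over 50% in size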
HepG2 viability = kills HepG2 cells in TGF-b inhibitor counter-screen. HepG2 CAGA-GFP viability, ATP luminescence, 18 h. Potency, µM (highest dose often 46.1 µM), for the others: top-dose activity change, negative = cytotoxicity, usual class: cytotoxic. 410,000 compounds, 0.76% hits. AID 588856
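CellTiter-Glo luminescence gave cytotoxicity after 18 hours at 37 degrees C. The cells were HepG2 CAGA-GFP in 1% FBS DMEM, stimulated with 500 pg/mL TGF-beta after compound addition. %Activity was normalised to no-cell wells (complete cell-killing) and DMSO (no toxicity), and curves were fitted and classified.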
* marks the source's active call; other numbers are inactive results; i = inactive; ? = inconclusive; / = not tested or not shown; [ ] = another dose, or the depositor's remark. The call rests on the fitted dose curve; in most records, active means well fitted curve in the direction sought with a large enough effect; inconclusive means small, poorly fitted or top-dose-only effect, or another doubt; inactive means no such curve, though single readings can be large; an effect the other way counts as inactive or inconclusive. Potency means the concentration at half of the fitted maximal effect.

SMILES | ATXN viability | ATXN2 expr inh | RORgamma inh | TGFb inhibitor | VP16 counter | HepG2 viability
O=C(Nc1nc2ccccc2n1Cc1ccccc1)c1ccc(COc2ccccc2[N+](=O)[O-])o1 | i | -7.4% | ? | 2.3% | ? | -24.4%
CC1(C)CC2(CCO1)C(Nc1ccccc1)=NC(=S)N2c1ccccc1 (stereo not drawn) | i | 1.1% | 25.1% | -2.9% | 2.8% | -12.7%
CCOc1ccc2oc(=O)cc(CN3CCN(Cc4ccc(F)cc4)CC3)c2c1 | / | / | / | -21.0% | / | -5.8%
COc1ccccc1-n1c(-c2cn(C)nc2C)n[nH]c1=S | i | 16.6% | -49.5% | ? | -5.1% | -1.0%
COc1cc(S(=O)(=O)NCc2ccncc2)ccc1Br | i | -22.7% | 27.5% | -0.3% | 7.08µM* | -4.8%
Cc1cccc2sc(N(CCN(C)C)C(=O)/C=C/c3cccs3)nc12 | i | -11.5% | ? | ? | ? | -45.2%
O=C(c1ccncc1)N1CCC[C@@]2(CCN(Cc3ccccc3)C2)C1 | / | / | 7.2% | / | 1.2% | /
CCOc1ccc(CN(C)c2nc(-c3cccnc3)nc3ccccc23)cc1OC | ? | 18.9µM* | -19.7% | ? | -5.2% | -29.3%
Cc1ccc2nc(-c3ccc(O)cc3)c(Nc3ccc(Cl)cc3)n2c1 | / | / | / | 17.8µM* | / | -82.5%
CCOc1ccc(Nc2nc(N)nc(CCl)n2)cc1 | ? | ? | ? | 11.2µM* | ? | -61.0%
COc1cc(/C(C)=N/NC(=S)NC(C)C)cc(OC)c1OC | i | 4.3% | 3.16µM* | 10µM* | 5.01µM* | -37.3%
O=C(O)CC1(CC(=O)Nc2nccs2)CCCCC1 | i | -0.1% | / | -18.1% | / | -13.6%
CC1O[C@@H](O[C@@H]2C(O)C[C@H](O[C@@H]3C(O)C[C@@H](OC4CC[C@@]5(C)C6CC(O)[C@@]7(C)C(C8=CC(=O)OC8)CC[C@@]7(O)C6CC[C@@H]5C4)OC3C)OC2C)CC(O)[C@H]1O (stereo partly drawn) | / | / | 8.91µM* | / | -7.3% | /
C/C(=C\C(=S)Nc1ccccc1)Nc1ccccc1 | i | 1.3% | 10µM* | -49.5% | ? | -28.2%
O=C(N/N=C/c1ccc(-c2ccccc2)o1)c1ccccc1O | i | -4.4% | ? | -7.8% | 0.631µM* | -23.2%
Cc1cnc(-n2ncc(C(=O)NCCc3ccncc3)c2-c2cccs2)nc1-c1ccc(F)cc1 | i | / | / | / | / | /
CC(C)(C)C(=O)NC(=S)NNC(=O)C(c1ccccc1)c1ccccc1 | i | -23.7% | 2.82µM* | -22.7% | 11.2µM* | -34.5%
COc1ccc(/C=N/N=C2/NC(=O)C(c3ccccc3)S2)c(OC)c1 (stereo not drawn) | i | 5.5% | 14.1µM* | -14.2% | -2.9%[0.365 µM] | 2.0%
COc1ccc2c(c1)c(=O)oc1cc(OCC(=O)N3CCC(C)CC3)ccc12 | ? | -13.8% | -25.3% | 1.2% | -23.2% | -5.8%
CCOCCCn1c(=S)[nH]c2cc(C(=O)N3CCOCC3)ccc2c1=O | i | -2.6% | -9.3% | -1.1% | -5.1% | 7.2%
COc1cccc2cc(-c3nnc(Nc4c(F)cccc4F)s3)c(=O)oc12 | i | 58.5% | / | 2.0% | / | 4.1%
CNC(=S)N/N=C(\C)c1ccc(C(C)(C)C)cc1 | i | 3.1% | 1.12µM* | 1.3% | 0.891µM* | -17.1%
C=CCN(CC=C)C(=S)NC(=O)c1ccc(C)c(Br)c1 | ? | ? | 0.282µM* | -17.6% | 0.126µM* | -6.3%
O=C(O)c1ccc(NC(=S)Nc2ccc(S(=O)(=O)Nc3ccccn3)cc2)cc1 | i | 6.5% | / | -2.8% | / | -20.4%
O=S(=O)(c1cccc2ccccc12)N1CCC2CC1c1cc(-c3ccc4c(c3)OCO4)ccc12 (stereo not drawn) | i | 2.7% | / | ? | / | 8.3%
SMILES | ATXN viability | ATXN2 expr inh | RORgamma inh | TGFb inhibitor | VP16 counter | HepG2 viability
Cc1ccc(Nc2c(-c3ccc(N(C)C)cc3)nc3ccccn23)cc1 | i | 7.9% | / | -15.2% | / | -105.1%
O=C(/C=C/c1ccccc1)CC(O)(c1ccccc1)C(F)(F)F (stereo not drawn) | ? | ? | ? | 11.2µM* | ? | -79.3%
O=S(=O)(Nc1ccc(O)c2ccccc12)c1ccc(F)cc1 | ? | 31.6µM* | / | ? | / | 5.01µM*
Fc1ccc(NC(=S)N2N=CCC2c2ccccc2)cc1 (stereo not drawn) | / | / | 3.55µM* | -7.3% | 7.94µM* | 2.6%
C/C(=N/O)c1c(O)c(C)c(-c2ccccc2)n(-c2ccccc2)c1=O | ? | -1.2% | 5.62µM* | ? | 5.62µM* | 1.5%
NCC(=O)N[C@@H](CCCN=C(N)N)C(=O)NCC(=O)N[C@@H](CC(=O)O)C(=O)N[C@@H](CO)C(=O)O | / | / | 11.0% | / | -0.7% | /
COc1ccc(CNc2nc(=S)[nH]c3cc(OC)c(OC)cc23)cc1 | ? | / | 15.8µM* | 2.1% | ? | -9.7%
CCOC(=O)N1CCC(N(CCN(C)C)C(=S)Nc2cccc(OC)c2)CC1 | i | -0.3% | ? | 9.8% | 0.1% | 6.1%
COc1ccc(NC(=O)NCCCN2CCN(c3ccccc3F)CC2)cc1 | i | -11.1% | -7.2% | 0.0% | 2.3% | -5.7%
COc1cc(CNC(=O)Nc2nc(C(N)CCc3ccccc3)cs2)cc(OC)c1OC (stereo not drawn) | ? | ? | / | ? | / | -88.4%
Cc1cc(O)c(/C=N/OCc2ccc(Cl)cc2Cl)c(=O)o1 | i | -26.0% | 12.6µM* | -19.0% | ? | -49.1%
O=C(N/N=C/c1cc(Cl)cc([N+](=O)[O-])c1O)c1ccccc1NS(=O)(=O)c1cccs1 | / | / | 2.82µM* | -27.5% | 10µM* | -14.8%
CC(C)OC(=S)N/C(=N\S(=O)(=O)c1ccccc1)c1ccccc1 | i | 4.4% | 0.447µM* | -14.9% | 22.1%[0.365 µM] | -10.0%
S=c1[nH]nc(COc2ccccc2)n1/N=C/C(Cl)=C/c1ccccc1 | ? | -18.3% | 7.94µM* | ? | ? | -83.6%
O=C(Cc1ccccc1F)Nc1nc2ccccc2[nH]1 | i | 4.2% | 10µM* | 7.1% | ? | -8.4%
COc1ccc(NC(=O)NCCC2=CCCCC2)cc1 | ? | 19.8% | -1.4% | 9.1% | -5.4% | 4.2%
C=CC(N)CCC(=O)O (stereo not drawn) | / | / | 21.4%[10 µM] | / | 1.0% | /
O=C(Nc1nnc(-c2ccccn2)o1)c1cccc(Br)c1 | i | -4.7% | 0.501µM* | 0.3% | 0.891µM* | -13.2%
Cc1ncc2c(c1CNC(=O)/C=C/c1cccs1)CCN(C(=O)C1CC(=O)OC13CCCCC3)C2 (stereo not drawn) | i | / | / | / | / | /
